Measured values as given in PubChem BioAssay AID588849 (Broad Institute, 2011).
Results with a measured potency or affinity are listed apart. The source made the active and inactive calls. How the calls were made is not given here.

molecular target: CAAX prenyl protease 2 (Homo sapiens) (UniProt Q9Y256); test: human Rce1 protease inhibitors, dose response, biochemical, yeast membranes, quenched-peptide fluorescence, cherry-pick (AID 588849); settings: yeast membrane fractions expressing human Rce1, quenched-peptide fluorescence, 4 h; series mostly up to 10 µM
Sequence (Q9Y256 whole entry, looked up): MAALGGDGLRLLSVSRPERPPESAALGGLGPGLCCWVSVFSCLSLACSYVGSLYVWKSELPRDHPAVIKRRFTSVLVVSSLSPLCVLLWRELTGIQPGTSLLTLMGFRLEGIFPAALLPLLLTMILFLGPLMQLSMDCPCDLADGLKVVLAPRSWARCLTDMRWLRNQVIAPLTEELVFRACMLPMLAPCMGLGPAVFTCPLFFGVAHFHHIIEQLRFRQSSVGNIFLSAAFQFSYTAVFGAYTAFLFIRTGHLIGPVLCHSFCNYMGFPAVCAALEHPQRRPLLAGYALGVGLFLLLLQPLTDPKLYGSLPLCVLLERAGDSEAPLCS

outcome, inactive:
Cc1cc(C)n2nc(CC(=O)NNC(=O)c3ccc(N(C)C)cc3)nc2n1
CCCCNC(=O)C(CC)Sc1nc2sc(C(=O)OC)c(C)c2c(=O)n1N (centres undefined)
Cc1cc(NS(=O)(=O)c2ccccc2)c([N+](=O)[O-])cc1C
Cc1cc(C)cc(N2CC(O)=C(c3nc4ccccc4c(=O)[nH]3)C2=N)c1
CCN1CCN(c2ccc(NC(=O)c3cccc(OCc4ccccc4)c3)cc2)CC1
Nc1nc2c(ncn2COC(CO)CO)c(=O)[nH]1
CC1CCc2c(sc(NC(=O)COC(=O)c3ccccc3NCc3ccco3)c2C#N)C1 (centres undefined)
COc1ccc(/C=N/NC(=O)c2ccc(Cl)cc2)cc1COC(C)=O
Nc1nnnn1/N=C/c1ccccc1OCc1ccc(Cl)cc1Cl
O=C1OCCN1C(=O)[C@H]1[C@H](c2ccc(F)cc2)C(c2ccc(F)cc2)=NN1c1ccc(Br)cc1
COC(C/C=C/[C@H](O)[C@@H](C)OCc1ccccc1)OC
Cc1cc(N2CCOCC2)n2cc(-c3ccccc3)nc2n1
COc1ccc(CC(=O)OCC(=O)Nc2ccc(Br)cc2)cc1
O=C(COc1ncnc2cc([N+](=O)[O-])ccc12)NC(=O)NC1CCCCC1
Cc1cc(C)n(-c2nc3ccccc3c(=O)n2OCC(=O)N(C)C)n1
COc1ccccc1N1CCN(c2ncc(C(=O)N3CCN(c4cccc(Cl)c4)CC3)c3ccccc23)CC1
C=CCn1c(SCc2ccc(C#N)cc2)nnc1-c1ccc(C)cc1
O=C(O/N=C\c1ccc(N2CCCCC2)c([N+](=O)[O-])c1)c1cccc(C(F)(F)F)c1
COC(=O)c1cnn2c3c(c(C)nc12)CCCC3
O=C(CSc1n[nH]c(-c2ccc(S(=O)(=O)N3CCCCC3)cc2)n1)Nc1nccs1
C=C(C)C1(O)OC(=O)C=C1OC (centres undefined)
Cc1cc(C)cc(Nc2nc(-c3ccc(S(=O)(=O)N4CCCC4)cc3)cs2)c1
O=C(COc1ccc2ccc(=O)oc2c1)NCCc1c[nH]c2ccc(F)cc12
CCOc1ccc(N(Cc2ccc(OC)cc2)C(=O)c2ccco2)cc1
Cc1ccc(Nc2nc(-c3ccc(S(=O)(=O)N4CCOCC4)cc3)cs2)cc1Cl
CS(=O)(=O)Nc1ccccc1C(=O)NC1CC2CCC1C2 (centres undefined)
COc1ccc2[nH]c(C(=O)NCCCn3ccnc3)cc2c1
Cc1ccc(-c2cc(C)nc3nc(N)nn23)cc1
Cc1cccc2sc(N(CCN(C)C)C(=O)c3ccc4ccccc4c3)nc12
Cc1cc(OCC(=O)N2CCC(C(=O)O)CC2)c2c(C)cc(=O)oc2c1
COc1ccc(-c2c(-c3ccsc3)oc3ccc(N4CCOCC4)cc23)cn1
O=C1NC(c2ccc(Br)cc2)Nc2ccccc21 (centres undefined)
Cc1cc(N2CCN(C(c3ccccc3)c3ccccc3)CC2)n2ncnc2n1
COc1ccc(Cc2nc3ccc(C(=O)N4CCCC4)cc3o2)cc1
Cc1ccc(-c2cc(-c3ccccc3)c(C#N)c(Br)n2)cc1
CCn1c(C)nc2c(=O)oc3ccccc3c21
Cc1ccc(NC(=O)CCc2ccc(S(=O)(=O)NC3CCCCC3)cc2)cc1
Nc1nonc1-n1nnc(C(=O)N/N=C/c2ccoc2)c1CSc1ccccc1
CCCn1c(O)c(N=NC(=O)CNC(=O)Cc2ccc(OC)cc2)c2ccccc21
